PTAP-TSG101 blk – TSG101-PTAP interaction inhibition, HIV-1 budding; Q99816; Fluorescence polarization, FITC-PTAP peptide/Tsg101, 20 min; Potency, µM (series often up to 115 µM), usual class: inhibitors; 44,000 tested, under 10 active; AID 1347069; further: potency means the concentration at half of the fitted maximal effect; 0% is about no effect
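qHTS FP binding, 20 min r.t.: 10 uM Tsg101 domain + 50 nM FITC-PTAP peptide, pH 7.5 HEPES buffer with TCEP and EDTA.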
NTMT1 inhibitor – inhibitors of human N-terminal methyltransferase NTMT1. Q9BV86. NTMT1 MTase-Glo SAH luminescence, purified enzyme. Potency, µM (top dose mostly 114 µM), without a hit: top-dose activity change, negative = inhibition, actives largely listed as inhibitors. hit rate 2.5% among 59,000. AID 1645870;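 further: potency means the concentration at half of the fitted maximal effect; plate controls were DMSO vehicle for no effect and no enzyme for full effect; nearly all actives have a fitted effect of over 65% in size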
Target sequence (Q9BV86 whole entry, looked up): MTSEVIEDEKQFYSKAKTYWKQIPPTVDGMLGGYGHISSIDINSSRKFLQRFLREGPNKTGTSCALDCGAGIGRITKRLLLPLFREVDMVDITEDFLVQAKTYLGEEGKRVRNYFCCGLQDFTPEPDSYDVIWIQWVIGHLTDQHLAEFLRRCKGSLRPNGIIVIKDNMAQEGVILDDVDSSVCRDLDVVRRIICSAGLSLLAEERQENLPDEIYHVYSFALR
FH mod – Identification of activators of human fumarate hydratase by quantitative high-throughput screening; Fumarate hydratase, mitochondrial (Homo sapiens), P07954; FH coupled MDH/diaphorase resazurin fluorescence, 15 min; Potency, µM (series often up to 79.9 µM), inactives show at the highest dose activity change, negative = inhibition, most hits filed as inhibitors; hit rate 0.22% among 54,000; AID 1347055, 2019; further: potency means the concentration at half of the fitted maximal effect; on the % scale 0 is the no-effect control and ±100 the full control effect; the screen sought activators but most active calls are inhibition curves; nearly all actives have a fitted effect of over 45% in size
B2AR arrestin ag – agonists recruiting beta-arrestin to human beta2-adrenergic receptor | Potency, µM (doses to about 46.1 µM), hits mostly activators | 44,000 tested, under 10 active | P07550 | HTLA Tango cells, beta-arrestin recruitment, luciferase luminescence, 18 h;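 further: potency means the concentration at half of the fitted maximal effect; 0% = DMSO and full agonism = EC100 isoproterenol or metaproterenol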
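Tango cell line, 1% FBS DMEM; cpd titration up to 46 microM; 18 hr, 37 degrees C, 5% CO2. Luciferin/ATP substrate mix added, 15 min RT, luminescence. %Activity, CRC fitting, curve-class categorization.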
GALC G270D up – enhancers of human galactocerebrosidase G270D mutant activity in cells. Potency, µM (top dose mostly 57.5 µM), most hits filed as activators. P54803. 145M-Twi-hGALC-G270D cells (Twitcher mouse brain line with human GALC G270D), HMU-beta-Gal fluorescence, 48 h. hit rate 0.1% among 45,000. AID 1159614; further: potency means the concentration at half of the fitted maximal effect; 0% is about no effect; nearly all actives have a fitted effect of over 65% in size
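Fluorogenic HMU-b-Gal hydrolysis (0.1 mM final, pH 5.2 citrate-phosphate with 1 mg/mL sodium taurocholate; carbonate stop buffer) measures mutant GALC activity after compound treatment of live 145M-Twi Twitcher brain cells stably carrying human GALC-G270D, with wild-type GALC line alongside; activation sought.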
GALK inhibitor – GALK (human) enzyme inhibition; P51570; recombinant GALK, Kinase-Glo ATP luminescence, 1 h; Potency, µM (series often up to 57.5 µM), for the others: at the top dose activity, negative = inhibition, usual class: inhibitors; 44,000 tested, under 10 active;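 further: plate controls were full GALK reaction for no effect and reaction lacking GALK for full effect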
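Luminescent ATP-depletion readout (Kinase-Glo Plus, 10 min) after 1 h RT reaction of 5 nM GALK, 35 uM ATP, 100 uM galactose, pH 8.0 HEPES buffer. Decreased kinase activity scored as inhibition.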
* hit, by the source's call; i = inactive; ? = inconclusive; . = no result shown; ! = not confirmed by another sample; [ ] = another dose, or the depositor's remark. The entries come from a sample that favours hits as a whole. The call rests on the fitted dose curve; in most records, active means well fitted curve in the direction sought with a large enough effect; inconclusive means small, poorly fitted or top-dose-only effect, or another doubt; inactive means no such curve, though single readings can be large; an effect the other way counts as inactive or inconclusive.

SMILES	PTAP-TSG101 blk	NTMT1 inhibitor	FH mod	B2AR arrestin ag	GALC G270D up	GALK inhibitor
O=C(C1CC1)N1CCc2cc(Br)cc(S(=O)(=O)Nc3ccc(F)c(F)c3)c21	i	17%	28µM*	i	i	7%
CC(=O)O[C@]1(C(C)=O)CC[C@H]2[C@@H]3C[C@H](C)C4=CC(=O)C=C[C@]4(C)[C@@]3(F)[C@@H](O)C[C@@]21C	.	4%[57.5 µM]	-2%	.	.	.
Cc1ccc(NC(=O)c2cc(S(=O)(=O)N3CCC(C)CC3)cn2C)cc1Cl	i	89µM*	-4%	i	?	-3%
COc1cc(-c2no[n+]([O-])c2C#N)cc(OC)c1OC	.	8%	.	.	.	.
Brc1cnc2nc(SCc3ccccn3)[nH]c2c1	.	-2%	.	.	.	.
CCN(CC)S(=O)(=O)c1ccc2c(c1)c(=O)c(C(=O)N(C)Cc1ccccc1)cn2C	i	6%	-2%	i	25µM*	6%
COc1cccc(-c2nc(CS(=O)(=O)CC(=O)NCc3cccc(Cl)c3)c(C)o2)c1	i	0%	0%	i	i	1%
CCS(=O)(=O)c1cccc(-c2cc(C(=O)NC3CCN(C)CC3)c(C)c3[nH]c4ncc(C)cc4c23)c1	.	28µM*!	-20%	.	.	.
CC(C)n1c(=N)c(C(=O)NCc2cccnc2)cc2c(=O)n3ccccc3nc21	i	10%	5%	i	4µM*	2%
O=C(Cn1nc2c(cc1=O)CCCC2)NCc1ccccc1	i	89µM*	1%	i	i	0%
CN1C/C=C/CCOc2cccc(c2)-c2ccnc(n2)Nc2cccc(c2)C1	.	40µM*	10%	.	.	.
Oc1cccc2cc(N3CCCC3)cnc12	.	10%	.	.	.	.
O=C1NC(=O)C(=Cc2ccc(-c3ccc(F)cc3)o2)S1	.	22µM*	-16%[53.3 µM]	.	.	.
Cc1c(P(=O)(c2ccccc2)c2ccccc2)c2ccccc2n1C	.	79µM*	.	.	.	.
C[C@H](Oc1cc(-n2cnc3ccc(CN4CCN(C)CC4)cc32)sc1C(N)=O)c1ccccc1C(F)(F)F	.	25µM*	-2%	.	.	.
COCCCn1c(=N)c(C(=O)NC2CCCC2)cc2c(=O)n3cc(C)ccc3nc21	i	?	1%	i	i	0%
Cc1cc2ncc(-c3ccccc3)nc2cc1C	.	45µM*	0%	.	.	.
Cc1ccc(-c2ccc(CNc3nc(-c4ccccc4C(C)C)nc4ccccc34)cc2)cn1	.	2%	.	.	.	.
COc1ccc2cc1Oc1cc3c(cc1OC)CC[N+](C)(C)[C@H]3Cc1ccc(cc1)Oc1c(OC)c(OC)cc3c1[C@@H](C2)[N+](C)(C)CC3	.	13µM*	-6%[53.3 µM]	.	i	.
O=S(=O)(Nc1nc2ccccc2s1)c1ccc(NCc2ccc(Br)cc2O)cc1	.	28µM*	.	.	.	.
Cc1ccc(Cl)cc1N1CCN(CCNC(=O)Nc2ccccc2Cl)CC1	i	89µM*	-29%	i	i	4%
O=C(Nc1ccc(C(F)(F)F)cn1)N1CCN(c2ncccc2C(F)(F)F)CC1	.	3%[57.5 µM]	1%	.	.	.
COC(=O)C[C@H]1C(C)(C)[C@H](OC(=O)C(C)C)[C@@]2(O)C(=O)[C@]1(C)C1CC[C@]3(C)C(CC(=O)O[C@H]3c3ccoc3)[C@]13O[C@@H]32 (stereo partly specified)	.	6%[12.6 µM]	0%[20.6 µM]	.	.	.
C[C@@H]1O[C@@H](O[C@H]2[C@H](O)[C@@H](O)[C@H](OC[C@H]3O[C@@H](OC(=O)[C@]45CCC(C)(C)C[C@H]4C4=CCC6[C@@]7(C)C[C@@H](O)[C@H](O)[C@@](C)(CO)C7[C@H](O)C[C@@]6(C)[C@]4(C)CC5)[C@H](O)[C@@H](O)[C@@H]3O)O[C@@H]2CO)[C@H](O)[C@H](O)[C@H]1O (stereo partly specified)	.	14%[12.6 µM]	-13%[20.6 µM]	.	.	.
